Read-out in test [1]: Human Leukocyte Antigen - DR isotype (HLADR), HLA-DRA (gene 3122)
Briefly: BSK_BE3C_HLADR: BioMAP Diversity Plus: BE3C Assay for Human Leukocyte Antigen - DR isotype (HLADR) Biomarker Activity (AID 2283032). The note with it: primary human bronchial epithelial cells; actives raise or lower the signal. In outline: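 Cell-surface HLA-DR ELISA readout at 24 h after dosing in the BE3C primary human lung bronchial epithelial system; gain or loss of signal against DMSO, with parallel sulforhodamine B staining of total protein for overt cytotoxicity.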

Read-out in test [2]: Vascular cell adhesion molecule 1 (VCAM1), VCAM1 (gene 7412)
As to the kind of experiment: BSK_4H_VCAM1: BioMAP Diversity Plus: 4H Assay for Vascular cell adhesion molecule 1 (VCAM1) Biomarker Activity (AID 2283033).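 On outcome: cell-surface VCAM-1 protein measured by ELISA.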 The note with it: primary human endothelial cells (HUVEC); actives raise or lower the signal. A digest of the protocol:
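VCAM-1 ELISA read 24 h after chemical dosing of HUVEC in the BioMAP 4H system, with gain or loss of signal fitted relative to DMSO. Parallel SRB staining (560 nm) checked overt cytotoxicity.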

Read-out in test [3]: Interferon-gamma inducible Protein 10 (IP10), CXCL10 (gene 3627)
As to the kind of experiment: BSK_BE3C_IP10: BioMAP Diversity Plus: BE3C Assay for Interferon-gamma inducible Protein 10 (IP10) Biomarker Activity (AID 2283034). The settings on record: primary human bronchial epithelial cells; actives raise or lower the signal. A digest of the protocol: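 IP-10 quantified by ELISA in human primary bronchial epithelial cell cultures at 24 hours post-dosing. Gain or loss of signal fitted relative to DMSO; parallel SRB staining assessed overt cytotoxicity.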

Read-out in test [4]: Monokine induced gamma interferon (MIG), CXCL9 (gene 4283)
Briefly: BSK_BE3C_MIG: BioMAP Diversity Plus: BE3C Assay for Monokine induced gamma interferon (MIG) Biomarker Activity (AID 2283035). The settings on record: primary human bronchial epithelial cells; actives raise or lower the signal. In outline:
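hu bronchial epithelial 1° cells, 24 h cpd; MIG by ELISA; bidirectional fit, DMSO = baseline.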

Read-out in test [5]: Transforming growth factor beta 1 (TGFb1), TGFB1 (gene 7040)
Briefly: BSK_BE3C_TGFb1: BioMAP Diversity Plus: BE3C Assay for Transforming growth factor beta 1 (TGFb1) Biomarker Activity (AID 2283036;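 on outcome: TGF-b1 protein level measured by ELISA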). The settings on record: primary human bronchial epithelial cells; actives raise or lower the signal. In outline:
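ELISA readout of TGF-b1 from human lung bronchial epithelial primary cells, taken 24 h post-treatment. Gain or loss of signal fitted relative to DMSO baseline, with parallel SRB staining for overt cytotoxicity.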

Read-out in test [6]: Plasminogen activator inhibitor-1 (PAI1), SERPINE1 (gene 5054)
Briefly: BSK_BE3C_PAI1: BioMAP Diversity Plus: BE3C Assay for Plasminogen activator inhibitor-1 (PAI1) Biomarker Activity (AID 2283037). The settings on record: primary human bronchial epithelial cells; actives raise or lower the signal. A digest of the protocol:
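PAI-1 was measured by ELISA in human primary bronchial epithelial cultures 24 h after chemical dosing, with cytotoxicity checked by SRB total-protein staining in parallel cultures. Activity was fitted in both directions relative to DMSO.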

Read-out in test [7]: Urokinase-type plasminogen activator receptor (uPAR), PLAUR (gene 5329)
As to the kind of experiment: BSK_BE3C_uPAR: BioMAP Diversity Plus: BE3C Assay for Urokinase-type plasminogen activator receptor (uPAR) Biomarker Activity (AID 2283039).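 On outcome: cells exposed to compound for one day before measurement.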 The note with it: primary human bronchial epithelial cells; actives raise or lower the signal. In outline: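 uPAR levels were measured by ELISA after 24 h compound treatment of primary human bronchial epithelial cells, fitted in both directions relative to DMSO. Parallel SRB staining served as the cytotoxicity read-out.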

Read-out in test [8]: Interleukin-6 (IL6), IL6 (gene 3569)
Briefly: BSK_CASM3C_IL6: BioMAP Diversity Plus: CASM3C Assay for Interleukin-6 (IL6) Biomarker Activity for (AID 2283040). The settings on record: primary human coronary artery smooth muscle cells; actives raise or lower the signal.

Read-out in test [9]: Tissue plasminogen activator (tPA), PLAT (gene 5327)
As to the kind of experiment: BSK_BE3C_tPA: BioMAP Diversity Plus: BE3C Assay for Tissue plasminogen activator (tPA) Biomarker Activity (AID 2283041).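 On outcome: tPA level quantified by ELISA one day after compound addition.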 The note with it: primary human bronchial epithelial cells; actives raise or lower the signal. In outline: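 tPA measured by ELISA 24 h after dosing human primary bronchial epithelial cells (BE3C system). Changes in either direction were fitted against DMSO. Parallel cultures were stained with SRB to flag overt cytotoxicity.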

Read-out in test [10]: urokinase plasminogen activator (uPA), PLAU (gene 5328)
Briefly: BSK_BE3C_uPA: BioMAP Diversity Plus: BE3C Assay for urokinase plasminogen activator (uPA) Biomarker Activity (AID 2283038).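 On outcome: uPA protein level quantified by ELISA in cell cultures; uPA read one day after compound addition.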 The settings on record: primary human bronchial epithelial cells; actives raise or lower the signal. In outline:
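Bronchial epithelial cells (human, primary); chemical 24 h; uPA by ELISA; bidirectional fit vs DMSO. SRB (0.1%, after 10% TCA fixation, 560 nm) in parallel cultures for cytotoxicity.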

Activity calls are given as the source filed them. How the source made its calls: active means hit-call score of the fitted dose curve at least 0.9, where 1 is the maximum; inactive means score below 0.9.

Regarding `CC1(C)NC(=O)N(c2ccc([N+](=O)[O-])c(C(F)(F)F)c2)C1=O`, the result in test [1], in test [2], in test [3], in test [4], in test [5] and in [6] was inactive. Further, the outcome in test [7], in test [8] and in [9] was inactive.

Broadly, the AC50 is the concentration giving half of the maximal activity seen. As for `COc1cc(C(=O)NC2CCN(C)CC2)ccc1Nc1ncc2c(n1)N(C1CCCC1)CC(F)(F)C(=O)N2C`, the AC50 is 21.9 µM (active) in test [1]; 7.23 µM (active) in test [2]; 35.5 µM (active) in [3]; 31.8 µM (active) in [4]; 18.5 µM (active) in test [5]; 18.6 µM (active) in test [6]. The AC50 in test [7] was 5.34 µM (active); in test [8], 8.51 µM (active); in test [9], 10.6 µM (active).

Take `CCCCCCCCCCCC[N+](C)(C)C`: the AC50 in test [1] was 28.3 µM (active); in test [2], 26.8 µM (active); in test [3] it was 21.8 µM (active); in [4] it was 33.1 µM (active); in test [6], 21.9 µM (active); in test [10], 31.6 µM (active). For the same compound, the figures for the AC50 in [7] and in [9] were 33.9 µM (active) and 15 µM (active), respectively. Besides, in [8], the outcome was inactive.

As to `Cc1oc2c(NC(=O)c3c(Cl)cccc3Cl)cccc2c1C(C)(C)O`, the AC50 in test [1] was 18.1 µM (active); in test [8] it was 33.2 µM (active); in test [9], 15.1 µM (active). Also, the outcome in test [2], in test [3], in [4], in test [5], in test [6] and in test [7] was inactive.

In the case of `c1ccc(C[n+]2cccc3ccccc32)cc1`, the result in test [1], in test [2], in [4], in test [5], in [6] and in [7] was inactive. Besides, the result in [8] and in test [9] was inactive. Moreover, the AC50 in test [3] was 30.2 µM (active).

In the case of `Oc1ccc2ccccc2c1`, the result in test [1], in [2], in [4], in [5], in test [6] and in test [7] was inactive. In addition, the outcome in test [9] was inactive. Besides, the AC50 in test [3] was 32.5 µM (active); in [8] it was 20 µM (active).

For `NC(=O)c1nc(-c2cccc(-c3cc(F)ccc3OCC(F)(F)C(F)(F)F)c2)n[nH]1`, the concentration at half-maximal activity (AC50) was 38.2 µM (active) in [2]; 35.9 µM (active) in test [3]; 37.5 µM (active) in test [4]; 33 µM (active) in [5]; 35.1 µM (active) in [6]; 37.7 µM (active) in test [10]. Further, the AC50 in [7] was 35.3 µM (active); in test [9], 27.5 µM (active). Also, the outcome in test [8] was inactive.

`Cc1cc2c(cc1C(F)(F)F)N(C(=O)Nc1ccc(Oc3cccnc3C)nc1)CC2`: the AC50 was 5.03 µM (active) in test [1] and 13.1 µM (active) in test [3]. Moreover, the result in [2], in test [4], in test [5], in test [6], in test [7] and in test [8] was inactive. In test [9], the outcome was inactive.

Take `CC[C@H](NC(=O)c1cc(F)ccc1NS(=O)(=O)c1cccc2cccnc12)c1ccccc1`: the result in test [1], in [2], in test [3], in test [4], in test [5] and in test [6] was inactive. Further, the outcome in test [7], in test [8] and in [9] was inactive.

As to `CC(C)(c1cc(Br)c(O)c(Br)c1)c1cc(Br)c(O)c(Br)c1`, the AC50 in test [1] is 7.25 µM (active); in test [2], 29.6 µM (active); in test [3], 6.45 µM (active); in test [4], 9.16 µM (active); in test [5], 5.15 µM (active); in test [6], 4.89 µM (active). The AC50 is 9.25 µM (active) in test [7] and 3.37 µM (active) in test [9]. For the same compound, the result in test [8] was inactive.

As for `Cc1ccc(C(C)C)cc1`, the result in test [1], in test [2], in [3], in [4], in test [5] and in test [6] was inactive. In addition, the outcome in test [7], in test [8] and in [9] was inactive.

Consider `CCCCCCCCOC(=O)c1cc(O)c(O)c(O)c1`, for which the AC50 is 22 µM (active) in [1]; 6.26 µM (active) in [2]; 29.8 µM (active) in test [3]; 34 µM (active) in test [4]; 27.2 µM (active) in test [5]; 32.8 µM (active) in [6]. The concentration at half-maximal activity (AC50) was 36.5 µM (active) in test [7], 3.97 µM (active) in test [8] and 24.9 µM (active) in [9].

In the case of `Cc1cn([C@H]2C[C@H](N=[N+]=[N-])[C@@H](CO)O2)c(=O)[nH]c1=O`, the result in test [1], in test [2], in [3], in test [4], in [5] and in [6] was inactive. In addition, the outcome in test [7], in test [8] and in test [9] was inactive.

In the case of `O=C=NCCCCCCN=C=O`, the result in test [1], in test [2], in test [3], in test [4], in [5] and in [6] was inactive. Further, the outcome in test [7], in test [8] and in test [9] was inactive.

With `CCCCOC(=O)c1ccc(O)cc1`, the result in [1], in [2], in test [3], in test [4], in [5] and in [6] was inactive. The result in test [7], in test [8] and in test [9] was inactive.

For the compound `CN1C(=O)CC[C@H]1c1cccnc1`, the outcome in test [1], in test [2], in [3], in test [4], in [5] and in [6] was inactive. Also, the result in test [7], in test [8] and in test [9] was inactive.

With `Clc1cc(Cl)c2c(c1)N=C1CCCCCN1C2`, the outcome in test [1], in [2], in test [3], in test [4], in test [5] and in test [6] was inactive. Also, the result in test [7], in test [8] and in test [9] was inactive.

For the compound `Cc1c2ccccc2c(C)c2c1ccc1ccccc12`, the result in test [1], in test [3], in [4], in [7] and in test [9] was inactive. Moreover, the AC50 in [2] was 20 µM (active); in test [5], 6.06 µM (active); in test [6], 29 µM (active); in test [8], 20 µM (active).

On to `Cc1occc1C(=O)Nc1ccc(C(=O)N2CCC(F)(F)/C(=C\C(=O)N3CCC(N4CCCCC4)CC3)c3ccccc32)cc1`, for which the outcome in test [1], in [3], in test [4], in [6], in test [10] and in [7] was inactive. Moreover, the result in test [8] and in test [9] was inactive. The AC50 in [2] is 9.44 µM (active).

Consider `CCCCCCCCCCCCO`, for which the result in [1], in test [4], in test [6] and in test [7] was inactive. Moreover, the AC50 in test [2] is 30.5 µM (active); in [3], 30.8 µM (active); in test [5], 30.1 µM (active); in test [8], 30.7 µM (active); in test [9], 24.8 µM (active).
